Consider one molecule from ChEMBL document CHEMBL2218924, “A broad activity screen in support of a chemogenomic map for kinase signalling research and drug discovery” (Biochem J, 2013).

For experiment [1], the target named is Tyrosine-protein kinase SYK (Homo sapiens) (UniProt P43405). As to conditions: at 10 µM.
For experiment [2], the target named is T1, Serine/threonine-protein kinase TAO1 (Homo sapiens) (UniProt Q7L7X3).
T1 sequence (whole entry): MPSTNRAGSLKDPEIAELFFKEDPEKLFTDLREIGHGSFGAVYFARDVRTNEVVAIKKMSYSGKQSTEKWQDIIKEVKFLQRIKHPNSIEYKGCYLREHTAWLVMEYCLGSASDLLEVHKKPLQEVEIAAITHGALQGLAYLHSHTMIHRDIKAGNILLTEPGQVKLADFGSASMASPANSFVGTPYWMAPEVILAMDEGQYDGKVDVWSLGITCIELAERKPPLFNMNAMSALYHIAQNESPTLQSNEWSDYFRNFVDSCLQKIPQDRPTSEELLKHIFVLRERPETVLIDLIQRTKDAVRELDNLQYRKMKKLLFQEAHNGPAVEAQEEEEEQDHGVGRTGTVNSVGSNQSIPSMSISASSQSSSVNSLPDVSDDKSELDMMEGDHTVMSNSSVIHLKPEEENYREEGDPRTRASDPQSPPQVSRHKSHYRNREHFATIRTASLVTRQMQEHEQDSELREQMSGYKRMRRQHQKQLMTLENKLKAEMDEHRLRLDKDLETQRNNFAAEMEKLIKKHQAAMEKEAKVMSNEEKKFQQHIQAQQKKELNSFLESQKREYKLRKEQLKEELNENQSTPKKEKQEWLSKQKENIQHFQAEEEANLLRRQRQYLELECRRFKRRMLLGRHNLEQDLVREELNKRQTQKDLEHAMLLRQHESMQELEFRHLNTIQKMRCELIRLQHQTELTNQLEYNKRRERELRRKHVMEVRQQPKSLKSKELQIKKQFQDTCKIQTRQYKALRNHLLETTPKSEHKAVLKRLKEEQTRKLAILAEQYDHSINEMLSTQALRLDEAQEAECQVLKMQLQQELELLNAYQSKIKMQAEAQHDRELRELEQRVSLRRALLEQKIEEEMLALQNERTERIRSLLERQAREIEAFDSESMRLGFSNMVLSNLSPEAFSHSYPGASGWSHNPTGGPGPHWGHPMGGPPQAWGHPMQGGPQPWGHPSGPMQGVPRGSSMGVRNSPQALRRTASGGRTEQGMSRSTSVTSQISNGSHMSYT
The settings on record: at 1 µM.

For experiment [3], the target named is T1, Serine/threonine-protein kinase TAO1 (Homo sapiens). As to conditions: at 10 µM.
Experiment [4] concerns the target T2, Serine/threonine-protein kinase TAO2 (Homo sapiens) (UniProt Q9UL54).
T2 sequence (whole entry): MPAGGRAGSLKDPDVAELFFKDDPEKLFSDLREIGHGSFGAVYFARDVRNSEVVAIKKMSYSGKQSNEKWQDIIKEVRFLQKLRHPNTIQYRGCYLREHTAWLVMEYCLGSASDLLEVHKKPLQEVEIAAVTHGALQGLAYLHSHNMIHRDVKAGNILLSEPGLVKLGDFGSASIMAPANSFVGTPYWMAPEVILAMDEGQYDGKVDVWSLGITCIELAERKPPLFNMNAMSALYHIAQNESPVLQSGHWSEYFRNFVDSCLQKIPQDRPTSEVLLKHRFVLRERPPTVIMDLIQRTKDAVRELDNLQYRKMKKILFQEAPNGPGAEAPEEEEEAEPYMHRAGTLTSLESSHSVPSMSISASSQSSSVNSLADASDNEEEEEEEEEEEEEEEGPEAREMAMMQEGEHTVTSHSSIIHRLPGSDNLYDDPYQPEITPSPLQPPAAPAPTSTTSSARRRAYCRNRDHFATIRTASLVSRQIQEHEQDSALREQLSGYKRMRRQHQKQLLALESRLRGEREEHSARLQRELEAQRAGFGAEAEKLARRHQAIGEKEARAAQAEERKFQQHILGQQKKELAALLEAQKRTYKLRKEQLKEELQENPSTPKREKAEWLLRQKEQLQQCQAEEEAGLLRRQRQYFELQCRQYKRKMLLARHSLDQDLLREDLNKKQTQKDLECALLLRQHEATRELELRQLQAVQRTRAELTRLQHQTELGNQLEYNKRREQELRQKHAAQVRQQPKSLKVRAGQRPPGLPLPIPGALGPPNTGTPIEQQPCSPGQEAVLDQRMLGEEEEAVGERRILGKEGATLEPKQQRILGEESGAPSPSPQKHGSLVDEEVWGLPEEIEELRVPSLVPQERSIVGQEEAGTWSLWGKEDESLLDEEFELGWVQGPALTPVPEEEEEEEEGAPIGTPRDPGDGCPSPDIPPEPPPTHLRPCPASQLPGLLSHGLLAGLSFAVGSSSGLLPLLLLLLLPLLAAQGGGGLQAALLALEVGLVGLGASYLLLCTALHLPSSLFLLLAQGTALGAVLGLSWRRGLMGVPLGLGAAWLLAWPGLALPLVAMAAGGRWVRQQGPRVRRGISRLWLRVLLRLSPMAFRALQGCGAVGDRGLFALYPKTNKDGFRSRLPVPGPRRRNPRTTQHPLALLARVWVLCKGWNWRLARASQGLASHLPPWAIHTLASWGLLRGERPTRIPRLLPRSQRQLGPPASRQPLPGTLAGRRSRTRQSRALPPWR
The settings on record: at 1 µM.

Experiment [5] deals with T2, Serine/threonine-protein kinase TAO2 (Homo sapiens). As to conditions: at 10 µM.
For experiment [6], the target named is T3, Serine/threonine-protein kinase TAO3 (Homo sapiens) (UniProt Q9H2K8).
T3 sequence (whole entry): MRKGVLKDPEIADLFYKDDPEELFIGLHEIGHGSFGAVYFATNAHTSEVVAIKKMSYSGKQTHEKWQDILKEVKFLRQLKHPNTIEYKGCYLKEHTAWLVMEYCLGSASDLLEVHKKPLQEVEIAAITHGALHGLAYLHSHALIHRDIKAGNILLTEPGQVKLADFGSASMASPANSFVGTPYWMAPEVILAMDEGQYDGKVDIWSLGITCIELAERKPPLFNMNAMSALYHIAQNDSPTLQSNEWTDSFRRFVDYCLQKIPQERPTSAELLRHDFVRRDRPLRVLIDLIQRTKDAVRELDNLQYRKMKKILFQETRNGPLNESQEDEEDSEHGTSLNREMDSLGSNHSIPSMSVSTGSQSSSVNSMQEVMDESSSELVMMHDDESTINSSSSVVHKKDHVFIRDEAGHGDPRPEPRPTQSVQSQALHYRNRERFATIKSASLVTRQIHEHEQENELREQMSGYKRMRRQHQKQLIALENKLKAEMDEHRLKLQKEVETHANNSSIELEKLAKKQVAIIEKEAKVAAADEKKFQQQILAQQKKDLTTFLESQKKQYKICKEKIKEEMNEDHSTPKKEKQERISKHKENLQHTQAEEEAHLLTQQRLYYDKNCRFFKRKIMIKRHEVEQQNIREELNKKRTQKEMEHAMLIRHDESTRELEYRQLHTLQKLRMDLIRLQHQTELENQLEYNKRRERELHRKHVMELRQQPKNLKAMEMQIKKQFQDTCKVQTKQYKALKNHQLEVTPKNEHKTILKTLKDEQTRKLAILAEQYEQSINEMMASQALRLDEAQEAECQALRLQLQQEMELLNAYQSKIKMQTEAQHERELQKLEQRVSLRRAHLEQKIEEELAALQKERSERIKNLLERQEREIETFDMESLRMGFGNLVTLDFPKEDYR
As to conditions: at 1 µM.

Experiment [7] deals with T3, Serine/threonine-protein kinase TAO3 (Homo sapiens). The settings on record: at 10 µM.
In experiment [8] the target is T4, Serine/threonine-protein kinase TBK1 (Homo sapiens) (UniProt Q9UHD2).
T4 sequence (whole entry): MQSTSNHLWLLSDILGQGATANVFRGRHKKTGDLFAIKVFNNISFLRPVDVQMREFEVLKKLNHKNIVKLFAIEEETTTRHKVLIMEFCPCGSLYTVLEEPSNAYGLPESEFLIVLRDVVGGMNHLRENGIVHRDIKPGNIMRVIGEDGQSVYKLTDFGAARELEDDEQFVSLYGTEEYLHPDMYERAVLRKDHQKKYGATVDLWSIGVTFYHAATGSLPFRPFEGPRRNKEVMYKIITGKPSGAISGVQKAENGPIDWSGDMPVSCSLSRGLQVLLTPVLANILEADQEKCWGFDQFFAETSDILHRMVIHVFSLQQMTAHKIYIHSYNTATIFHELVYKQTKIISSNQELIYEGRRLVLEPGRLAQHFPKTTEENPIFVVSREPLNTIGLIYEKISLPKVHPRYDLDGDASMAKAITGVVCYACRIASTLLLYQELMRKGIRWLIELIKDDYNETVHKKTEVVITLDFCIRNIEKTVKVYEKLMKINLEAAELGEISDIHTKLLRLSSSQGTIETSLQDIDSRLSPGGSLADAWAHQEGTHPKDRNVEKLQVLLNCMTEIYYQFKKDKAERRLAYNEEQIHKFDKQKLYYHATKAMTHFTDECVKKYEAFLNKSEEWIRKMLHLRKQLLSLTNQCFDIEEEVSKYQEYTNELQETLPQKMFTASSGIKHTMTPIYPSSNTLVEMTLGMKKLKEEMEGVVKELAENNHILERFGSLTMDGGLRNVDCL
The settings on record: at 1 µM.

Experiment [9] deals with T4, Serine/threonine-protein kinase TBK1 (Homo sapiens). The settings on record: at 10 µM.
For experiment [10], the target named is T5, TGF-beta receptor type-1 (Homo sapiens) (UniProt P36897).
T5 sequence (whole entry): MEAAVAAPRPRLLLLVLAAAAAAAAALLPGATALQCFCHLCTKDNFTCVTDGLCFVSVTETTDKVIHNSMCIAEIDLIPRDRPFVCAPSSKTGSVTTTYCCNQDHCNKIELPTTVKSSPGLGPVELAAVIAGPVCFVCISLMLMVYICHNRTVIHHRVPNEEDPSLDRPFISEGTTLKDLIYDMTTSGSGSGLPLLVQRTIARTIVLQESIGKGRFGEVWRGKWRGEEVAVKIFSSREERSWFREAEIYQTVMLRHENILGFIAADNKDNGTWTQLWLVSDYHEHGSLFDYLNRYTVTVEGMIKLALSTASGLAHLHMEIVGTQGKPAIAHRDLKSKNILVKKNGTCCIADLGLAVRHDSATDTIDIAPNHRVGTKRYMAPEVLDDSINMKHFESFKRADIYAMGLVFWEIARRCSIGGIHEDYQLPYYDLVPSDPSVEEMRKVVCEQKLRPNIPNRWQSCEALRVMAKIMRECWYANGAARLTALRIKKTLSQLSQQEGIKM
The settings on record: at 1 µM.

The target of experiment [11] is Insulin-like growth factor 1 receptor (Homo sapiens) (UniProt P08069). As to conditions: at 1 µM.
The target is the same in experiment [12]. The settings on record: at 10 µM.
Experiment [13] deals with T6, Inhibitor of nuclear factor kappa-B kinase subunit alpha (Homo sapiens) (UniProt O15111).
T6 sequence (whole entry): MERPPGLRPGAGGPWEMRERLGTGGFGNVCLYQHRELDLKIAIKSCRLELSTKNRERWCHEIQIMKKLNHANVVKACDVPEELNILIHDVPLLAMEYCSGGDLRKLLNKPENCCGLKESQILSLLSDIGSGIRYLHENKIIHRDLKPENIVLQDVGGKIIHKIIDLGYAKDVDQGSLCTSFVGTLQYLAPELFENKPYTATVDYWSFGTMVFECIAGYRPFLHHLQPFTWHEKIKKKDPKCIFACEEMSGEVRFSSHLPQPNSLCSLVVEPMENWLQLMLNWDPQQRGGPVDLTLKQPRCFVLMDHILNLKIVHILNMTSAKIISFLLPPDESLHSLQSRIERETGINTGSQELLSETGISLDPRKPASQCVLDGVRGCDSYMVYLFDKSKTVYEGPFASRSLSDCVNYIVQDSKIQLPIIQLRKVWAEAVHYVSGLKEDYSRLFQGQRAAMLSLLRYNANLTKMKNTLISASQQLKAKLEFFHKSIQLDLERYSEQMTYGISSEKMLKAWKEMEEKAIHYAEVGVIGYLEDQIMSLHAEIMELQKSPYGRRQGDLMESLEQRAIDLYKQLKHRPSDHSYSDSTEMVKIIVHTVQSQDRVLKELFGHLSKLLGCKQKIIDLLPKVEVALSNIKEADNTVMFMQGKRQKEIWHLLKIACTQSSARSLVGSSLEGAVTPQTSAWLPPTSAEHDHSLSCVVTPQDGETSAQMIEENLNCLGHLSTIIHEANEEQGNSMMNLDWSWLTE
The settings on record: at 1 µM.

Experiment [14] concerns the target T6, Inhibitor of nuclear factor kappa-B kinase subunit alpha (Homo sapiens). The settings on record: at 10 µM.
Experiment [15] addresses T7, Inhibitor of nuclear factor kappa-B kinase subunit beta (Homo sapiens) (UniProt O14920).
T7 sequence (whole entry): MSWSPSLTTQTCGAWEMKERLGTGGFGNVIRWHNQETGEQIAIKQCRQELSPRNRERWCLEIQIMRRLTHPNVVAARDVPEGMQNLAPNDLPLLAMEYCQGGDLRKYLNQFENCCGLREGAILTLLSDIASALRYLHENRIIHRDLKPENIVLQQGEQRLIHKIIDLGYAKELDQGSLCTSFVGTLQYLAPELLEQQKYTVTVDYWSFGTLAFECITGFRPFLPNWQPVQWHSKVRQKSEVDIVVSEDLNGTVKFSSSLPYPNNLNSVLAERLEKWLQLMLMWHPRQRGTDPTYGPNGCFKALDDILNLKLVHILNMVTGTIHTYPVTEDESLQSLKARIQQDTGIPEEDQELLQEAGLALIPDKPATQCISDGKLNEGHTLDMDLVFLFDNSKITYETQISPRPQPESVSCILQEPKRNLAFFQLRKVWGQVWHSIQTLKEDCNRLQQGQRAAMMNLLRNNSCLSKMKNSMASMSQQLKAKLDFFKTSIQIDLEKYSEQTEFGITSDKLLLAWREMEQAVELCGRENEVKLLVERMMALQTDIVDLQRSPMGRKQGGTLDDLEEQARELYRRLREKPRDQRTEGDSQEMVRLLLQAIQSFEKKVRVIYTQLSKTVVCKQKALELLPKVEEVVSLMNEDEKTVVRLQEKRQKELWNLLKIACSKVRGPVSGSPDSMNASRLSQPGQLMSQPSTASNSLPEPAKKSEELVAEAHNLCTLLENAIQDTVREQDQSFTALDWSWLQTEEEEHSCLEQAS
As to conditions: at 10 µM.

Experiment [16] addresses Insulin receptor (Homo sapiens) (UniProt P06213). As to conditions: at 1 µM.

Insulin-like growth factor 1 receptor (Homo sapiens), sequence (P08069 31-736 limits assumed): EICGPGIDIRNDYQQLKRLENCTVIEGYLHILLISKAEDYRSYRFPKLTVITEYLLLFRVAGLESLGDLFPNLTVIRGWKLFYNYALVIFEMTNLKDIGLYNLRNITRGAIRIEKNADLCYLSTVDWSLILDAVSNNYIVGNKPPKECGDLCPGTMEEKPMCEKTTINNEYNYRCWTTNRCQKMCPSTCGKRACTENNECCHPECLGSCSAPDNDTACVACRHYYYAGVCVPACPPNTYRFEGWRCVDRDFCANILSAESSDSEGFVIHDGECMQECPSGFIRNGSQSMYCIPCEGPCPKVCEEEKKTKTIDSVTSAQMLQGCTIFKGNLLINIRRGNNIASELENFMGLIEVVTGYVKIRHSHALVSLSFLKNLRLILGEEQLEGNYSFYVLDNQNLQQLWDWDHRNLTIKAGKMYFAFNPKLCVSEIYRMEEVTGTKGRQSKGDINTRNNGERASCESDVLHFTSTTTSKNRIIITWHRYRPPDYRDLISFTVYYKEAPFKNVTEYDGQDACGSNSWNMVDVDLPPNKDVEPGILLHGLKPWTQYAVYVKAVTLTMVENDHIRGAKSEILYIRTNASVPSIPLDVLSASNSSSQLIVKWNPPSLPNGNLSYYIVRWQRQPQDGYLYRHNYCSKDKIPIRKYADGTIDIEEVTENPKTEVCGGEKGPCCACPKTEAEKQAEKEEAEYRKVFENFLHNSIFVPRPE
Insulin-like growth factor 1 receptor (Homo sapiens), sequence (P08069 741-1367 limits assumed): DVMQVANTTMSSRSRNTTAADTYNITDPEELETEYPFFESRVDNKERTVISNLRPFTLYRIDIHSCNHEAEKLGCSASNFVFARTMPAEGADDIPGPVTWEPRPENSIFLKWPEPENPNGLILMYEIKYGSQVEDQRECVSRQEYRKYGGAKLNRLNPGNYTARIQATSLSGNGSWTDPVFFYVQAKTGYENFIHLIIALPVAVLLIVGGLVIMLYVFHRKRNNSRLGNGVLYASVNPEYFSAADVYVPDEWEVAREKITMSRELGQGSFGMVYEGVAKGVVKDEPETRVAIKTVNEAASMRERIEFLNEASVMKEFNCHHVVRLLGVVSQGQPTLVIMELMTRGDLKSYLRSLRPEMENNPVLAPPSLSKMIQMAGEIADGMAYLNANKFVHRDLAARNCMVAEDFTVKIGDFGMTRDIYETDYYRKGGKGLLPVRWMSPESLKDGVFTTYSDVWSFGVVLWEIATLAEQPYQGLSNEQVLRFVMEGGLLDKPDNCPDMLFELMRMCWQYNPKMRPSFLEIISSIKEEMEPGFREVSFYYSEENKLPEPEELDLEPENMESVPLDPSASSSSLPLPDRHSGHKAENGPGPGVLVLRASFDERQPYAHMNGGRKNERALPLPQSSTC
Insulin receptor (Homo sapiens), sequence (P06213 28-758 limits assumed): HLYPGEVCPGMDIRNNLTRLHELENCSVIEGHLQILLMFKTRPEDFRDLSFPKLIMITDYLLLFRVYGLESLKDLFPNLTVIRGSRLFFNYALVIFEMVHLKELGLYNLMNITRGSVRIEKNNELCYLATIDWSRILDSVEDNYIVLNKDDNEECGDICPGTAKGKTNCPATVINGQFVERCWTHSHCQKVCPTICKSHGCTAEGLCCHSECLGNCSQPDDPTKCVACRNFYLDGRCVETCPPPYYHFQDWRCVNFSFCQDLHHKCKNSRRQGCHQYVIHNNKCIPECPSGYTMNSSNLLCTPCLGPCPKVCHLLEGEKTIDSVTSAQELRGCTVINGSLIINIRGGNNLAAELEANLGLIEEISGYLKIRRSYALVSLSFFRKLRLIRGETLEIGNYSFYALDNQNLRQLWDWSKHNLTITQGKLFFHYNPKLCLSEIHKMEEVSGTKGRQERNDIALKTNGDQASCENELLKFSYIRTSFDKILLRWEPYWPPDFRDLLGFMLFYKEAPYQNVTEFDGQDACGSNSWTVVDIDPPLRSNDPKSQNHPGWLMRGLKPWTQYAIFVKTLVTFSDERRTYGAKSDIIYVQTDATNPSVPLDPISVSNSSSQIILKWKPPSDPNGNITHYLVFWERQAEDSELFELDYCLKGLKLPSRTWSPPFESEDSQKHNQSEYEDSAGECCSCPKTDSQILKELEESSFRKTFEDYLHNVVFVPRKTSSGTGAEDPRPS
Insulin receptor (Homo sapiens), sequence (P06213 763-1382 limits assumed): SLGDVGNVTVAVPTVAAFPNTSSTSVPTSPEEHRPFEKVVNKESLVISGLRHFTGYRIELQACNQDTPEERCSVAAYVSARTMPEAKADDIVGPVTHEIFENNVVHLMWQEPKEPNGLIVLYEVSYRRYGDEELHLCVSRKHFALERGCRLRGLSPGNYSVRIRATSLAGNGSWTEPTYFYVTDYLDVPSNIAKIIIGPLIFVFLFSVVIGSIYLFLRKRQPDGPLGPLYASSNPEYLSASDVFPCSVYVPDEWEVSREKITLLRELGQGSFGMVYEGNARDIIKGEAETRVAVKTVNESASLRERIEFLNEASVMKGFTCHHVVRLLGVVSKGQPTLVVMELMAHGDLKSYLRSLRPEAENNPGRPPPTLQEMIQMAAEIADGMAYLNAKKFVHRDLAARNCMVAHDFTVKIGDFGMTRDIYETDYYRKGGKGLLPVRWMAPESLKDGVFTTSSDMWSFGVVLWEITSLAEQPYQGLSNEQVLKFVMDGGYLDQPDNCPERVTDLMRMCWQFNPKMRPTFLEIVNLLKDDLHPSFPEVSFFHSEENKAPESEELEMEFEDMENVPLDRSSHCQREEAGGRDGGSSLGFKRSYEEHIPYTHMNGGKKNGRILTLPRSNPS

For the molecule `CO[C@@H]1[C@H](N(C)C(=O)c2ccccc2)C[C@H]2O[C@]1(C)n1c3ccccc3c3c4c(c5c6ccccc6n2c5c31)C(=O)NC4`, the residual activity in experiment [1] turned out to be 3%; in experiment [2], 50%; in experiment [3], 17%; in experiment [4], 83%; in [5] it was 47%; in [6] it was 42%. Moreover, the residual activity was found to be 29% in experiment [7]; 2% in experiment [8]; 1% in [9]; 85% in [10]; 92% in experiment [11]; 84% in experiment [12]. The residual activity worked out at 101% in experiment [13], 91% in experiment [14], 84% in experiment [15] and 87% in experiment [16].
